The sample as a whole holds a higher share of hits than the screen did.
RmlC RmlD mix – mixture blocks RmlC and RmlD coupled enzyme activity; RmlC/RmlD coupled enzyme inhibition, 384-well mixture HTS; inhibition, % at 5.5 µM; hit rate 0.39% among 110,000; AID 1532; in the data active = inhibition above about 30%, passing the limit was not always enough; inconclusive = no clear call, values can overlap the other calls
RT RNaseH block – blocks HIV-1 RNase H cleavage of RNA/DNA duplex; hit rate 1.9% among 65,000; AID 565; inhibition, % at 10 µM; P04585; RT-RNase H RNA/DNA duplex cleavage, fluorescence; in the data active = inhibition above about 50%
RmlCD fluor art – counter-screen for RmlC/RmlD inhibitors: fluorescence artifact. shares compounds with RmlC RmlD mix. RmlC/RmlD assay fluorescence artifact counter-screen. calls only. hit rate 96% among 360. AID 1696; call rule not given here;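 note: compound alone with no enzyme and no substrates present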
* hit, by the source's call; i = inactive; ? = inconclusive; nt = no result shown; + = active, no number.

SMILES	RmlC RmlD mix	RT RNaseH block	RmlCD fluor art
COc1cc2[nH]c(=O)n(CCCC(=O)N3CC=C(c4ccccc4)CC3)c(=O)c2cc1OC	52*	-32	i
Cc1cc(-n2c(=O)c(C#N)cc3c(=O)n4cccc(C)c4nc32)no1	47*	1	+
CC(C)OC(=O)c1nn2c(C(F)(F)F)cc(-c3ccco3)nc2c1Cl	17	nt	nt
C=CCn1c(SCC(=O)Nc2ccccc2OC)nnc1-c1ccco1	30	7	nt
CC(C)[C@H](NC(=O)NCCc1ccc(F)cc1)C(=O)O	-10	-4	nt
Cc1ccc(NC(=O)CC2S/C(=N/c3nccs3)N(C)C2=O)c(C)c1 (stereo unspecified)	8	nt	nt
Cc1cc2oc3c(c(=O)c2cc1C)C(c1cccc(Br)c1)N(Cc1ccco1)C3=O (stereo unspecified)	8	5	nt
Cc1cccc(-c2csc(NC(=O)c3cnccn3)c2C(=O)OC(C)C)c1	5	nt	nt
COc1ccc(-c2cc(=Nc3ccc(C)cc3)c3ccccc3o2)cc1	14	nt	nt
O=C1CCN(S(=O)(=O)c2ccccc2)CCN1CCOCc1cccc(F)c1	2	nt	nt
CCc1cc(=O)oc2cc(C)c(CN3CCCC(C)C3)c(O)c12 (stereo unspecified)	6	19	nt
CCCCn1c(=O)c(C(=O)NCc2ccncc2)c(O)c2ccccc21	-6	8	nt
CCOc1ccc(C2C(=O)N(C3CCCCC3)CC(=O)N2CC2CCCO2)cc1OC (stereo unspecified)	nt	4	nt
Cc1ccc(-c2nn(-c3ccccc3)cc2CN(Cc2ccccc2)C(=O)c2ccco2)o1	177	nt	nt
c1ccc2cc(-c3cc4ccccn4c3)ccc2c1	91*	nt	+
Cc1cc(NCCCn2ccnc2)n2c(nc3ccccc32)c1C#N	85*	-12	+
S=C(c1ccc(-c2ccc(Cl)cc2Cl)o1)N1CCCCC1	11	nt	nt
CCOC(=O)c1c(C)[nH]c(C)c1C(=O)COC(=O)c1ccc(Cl)c(S(=O)(=O)NCc2ccccc2)c1	-1	nt	nt
CCc1nnc(NC(=O)c2c(O)c3cccc4c3n(c2=O)CC4)s1	nt	-6	nt
CCOC(=O)c1c(NC(=O)c2ccco2)sc2c1CCCCC2	-4	-46	nt
O=C(NCc1ccccc1)c1ccccc1OCC(=O)N1CCCCC1	7	nt	nt
COc1ccc(OC)c(NC(=O)Nc2cccc3ccccc23)c1	-8	nt	nt
Cc1cc(=O)oc2cc(OC(=O)CCN3C(=O)c4ccccc4C3=O)ccc12	nt	nt	+
O=c1ccc(NS(=O)(=O)c2ccc(Cl)cc2)cn1Cc1ccc(Cl)c(Cl)c1	0	nt	nt
CC(C)C[C@H]1C(=O)N2CCCC2[C@]2(O)O[C@](NC(=O)[C@@H]3C=C4c5cccc6[nH]cc(c56)CC4N(C)C3)(C(C)C)C(=O)N12 (stereo partly specified)	-3	nt	nt
SMILES	RmlC RmlD mix	RT RNaseH block	RmlCD fluor art
COC(=O)/C(=C/Nc1cccc2ccccc12)[N+](=O)[O-]	158*	nt	+
COc1ccc(C2C3=C(CCCC3=O)Nc3nc4ccccc4n32)c(OC)c1OC (stereo unspecified)	nt	-5	nt
COC(=O)c1ccc(-c2sc3nc(N4CCOCC4)c4c(c3c2N)CCCC4)o1	116*	19	+
CCn1c(/C=N/n2cnnc2)nc2ccccc21	73*	-4	+
Cc1cc2oc3cc(NCCC4CCCN4C)ccc3c(=O)c2cc1C (stereo unspecified)	68*	nt	+
CC1Cc2ccccc2N1Cc1nc2cc(Cl)ccc2c(=O)[nH]1 (stereo unspecified)	-15	nt	nt
CCOC(=O)c1nn(-c2ccc(Cl)cc2)c2nc(CC)c(C#N)c(=O)n12	85*	nt	+
CCCC[C@@H]1C[C@H]1[C@@H](NC(=O)c1ccco1)c1ccc(C(=O)OC)cc1	-18	nt	nt
COc1ccc2c(c1)-c1ccccc1S(=O)(=O)N2C(C)=O	131*	-18	+
Cc1nc2ccc(-c3nc4ccccc4o3)cc2[nH]1	6	nt	nt
C[C@@H]1CC[C@@]2(O[C@@H](CCO)C[C@H](O)[C@H]2O)O1	7	nt	nt
COc1cccc(OC)c1C(=O)N1CCN(Cc2ccccc2C)CC1	10	4	nt
CN(C)CCCN1C(=O)C(=O)/C(=C(/O)c2ccc(S(=O)(=O)N(C)C)cc2)C1c1ccncc1 (stereo unspecified)	nt	-2	nt
Cc1ccc2cc(C#N)c(SCC(=O)NCC3CCCO3)nc2c1 (stereo unspecified)	-1	-37	nt
CCCCCn1c(N)c(C#N)c2nc3ccccc3nc21	-11	-6	nt
CCOc1ccc(C2OC34CCCCC3C(C#N)(C#N)C2(C#N)C(=N)O4)cc1OC (stereo unspecified)	+	nt	+
C#CCOCCOCCOCCNc1nc(N2CCN(C(=O)[C@H](CCC(=O)O)n3cc(C(N)CO)nn3)CC2)nc(N2CCN(C(=O)[C@H](CCC(=O)O)n3cc(C(N)CC(C)C)nn3)CC2)n1 (stereo partly specified)	17	nt	nt
COc1ccc2[nH]c(C)c(CN3CCCC(C)C3)c(=O)c2c1 (stereo unspecified)	nt	6	nt
O=C(NCCc1ccccc1)[C@@H]1CC=C[C@@H]2CCN(Cc3ccccc3)C(=O)[C@@H]21	-13	nt	nt
COc1ccc(C(=O)Nc2ccccc2C(=O)N(Cc2ccco2)C(C(N)=O)C(C)C)cc1 (stereo unspecified)	5	nt	nt
Cc1ccc(NC(=O)CCNS(=O)(=O)c2cccc3nonc23)cc1	-10	-18	nt
CCCCn1c(-c2cccs2)nc2nc3ccccc3nc21	56	nt	nt
CCn1ncc(/C=N\NC(=O)c2cc(-c3ccc(C)cc3C)nc3ccccc23)c1C	-10	nt	nt
C/C=C/Cn1c(SCc2ccc(C)cc2)nc2c1c(=O)[nH]c(=O)n2C	3	-10	nt
CCc1nccn1S(=O)(=O)c1ccc(Br)cc1Br	1	-6	nt
SMILES	RmlC RmlD mix	RT RNaseH block	RmlCD fluor art
CCN(CCNC(=O)C1CCN(S(=O)(=O)c2cccc3cccnc23)CC1)c1ccccc1	2	-7	nt
CN(C)Cc1c(O)c(Cl)cc2c3c(c(=O)oc12)CCCC3	140*	nt	+
CCCn1c(=N)c(C(=O)NC2CCCC2)cc2c(=O)n3cccc(C)c3nc21	43*	nt	+
COC(=O)c1cc(Cl)c(NC(=O)/C=C/c2ccc(Cl)cc2)cc1OC	-4	nt	nt
CCN(CC)c1ccc(CC2C(=O)N(C)C(=O)N(C)C2=O)cc1	nt	8	nt
Cn1c(=O)c2c(SCC(=O)NCC3CCCO3)nc(-c3cccs3)nc2n(C)c1=O (stereo unspecified)	nt	-7	nt
CC(Oc1ccc(Cl)cc1Cl)c1nc(-c2ccc(NC(=O)c3ccccn3)cc2)no1 (stereo unspecified)	4	nt	nt
Cc1cccn2c(=O)c3cc(C(=O)NC4CCCC4)c(=N)n(C4CCCC4)c3nc12	79*	-16	+
COc1cccc(/C=N/NC(=O)CC2C(=O)NN=C2C)c1OC (stereo unspecified)	0	nt	nt
COC(=O)Cc1c(C)c2ccc(OC(=O)c3ccccc3)cc2oc1=O	64*	nt	+
Cc1c(C=O)c2ccccc2n1CC(=O)N1CCc2ccccc2C1	-15	nt	nt
COc1cc2c(cc1OC)C(C(=O)NCc1cccnc1)C(c1cccnc1)N(C)C2=O (stereo unspecified)	-9	7	nt
COc1cccc(/C=N/NC(=O)c2cc3c(OC)cccc3[nH]2)c1O	nt	nt	+
CN(C)Cc1c(O)ccc2c3c(c(=O)oc12)CCCCC3	117*	nt	+
CCOC(=O)c1cc2cc3ccccc3cc2[nH]1	125*	nt	+
CC(C)c1cc(NCCCN2CCOCC2)n2c(nc3ccccc32)c1C#N	45*	2	+

Screening results from PubChem BioAssay.
